WRN helicase inh = inhibitors of human WRN helicase; Q14191; AID 651768; Potency, µM (highest dose often 114 µM), most hits filed as inhibitors; 360,000 tested, 0.46% active; WRN helicase unwinding, fluorescent forked duplex, kinetic; also: nearly all actives have a fitted effect of over 55% in size
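Primary qHTS, 1536-well format. 20 nM WRN + compound, 15 min RT; start with 100 nM forked fluorophore/quencher duplex, 2 mM ATP (final); kinetic read ex 525/em 598 nm.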
POLK inh = DNA polymerase kappa (human) inhibition; Q9UBT6; purified Pol kappa, fluorescent DNA synthesis assay, 10 min; Potency, µM (highest dose often 107 µM), hits mostly inhibitors; 400,000 tested, 0.53% active
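Inhibition of 10 nM Pol kappa is measured by a fluorescent read-out at 0 and 10 min following addition of 50 nM substrate (final), with a 15-min room-temperature compound preincubation.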
POLI inh = DNA polymerase iota (human) inhibition; Q9UNA4; 390,000 tested, 1% active; Pol iota fluorescent replication assay, 10 min; Potency, µM (highest dose often 115 µM), most hits filed as inhibitors
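Fluorescent replication assay read twice, at 0 min and 10 min after adding 50 nM (final) substrate. Enzyme (10 nM) and compounds were first incubated 15 min at room temperature; enzyme-free buffer wells were negative controls.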
Pol beta inh = blocks human DNA polymerase beta activity; Pol beta primer extension/strand displacement, fluorescence kinetic; P06746; 340,000 tested, 1.3% active; Potency, µM (titrated, usually from 114 µM), hits mostly inhibitors
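10 nM enzyme + cpd, 15 min RT; start with substrate 50 nM final; read 0 min and after 10 min RT. Corrected, normalized data; 4-parameter Hill curve fit.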
POLH inh = inhibitors of human DNA polymerase eta; 390,000 tested, 1.2% active; Potency, µM (doses to about 114 µM), hits mostly inhibitors; recombinant Pol eta, fluorescent DNA replication assay
Target sequence (Q9Y253 whole entry, looked up): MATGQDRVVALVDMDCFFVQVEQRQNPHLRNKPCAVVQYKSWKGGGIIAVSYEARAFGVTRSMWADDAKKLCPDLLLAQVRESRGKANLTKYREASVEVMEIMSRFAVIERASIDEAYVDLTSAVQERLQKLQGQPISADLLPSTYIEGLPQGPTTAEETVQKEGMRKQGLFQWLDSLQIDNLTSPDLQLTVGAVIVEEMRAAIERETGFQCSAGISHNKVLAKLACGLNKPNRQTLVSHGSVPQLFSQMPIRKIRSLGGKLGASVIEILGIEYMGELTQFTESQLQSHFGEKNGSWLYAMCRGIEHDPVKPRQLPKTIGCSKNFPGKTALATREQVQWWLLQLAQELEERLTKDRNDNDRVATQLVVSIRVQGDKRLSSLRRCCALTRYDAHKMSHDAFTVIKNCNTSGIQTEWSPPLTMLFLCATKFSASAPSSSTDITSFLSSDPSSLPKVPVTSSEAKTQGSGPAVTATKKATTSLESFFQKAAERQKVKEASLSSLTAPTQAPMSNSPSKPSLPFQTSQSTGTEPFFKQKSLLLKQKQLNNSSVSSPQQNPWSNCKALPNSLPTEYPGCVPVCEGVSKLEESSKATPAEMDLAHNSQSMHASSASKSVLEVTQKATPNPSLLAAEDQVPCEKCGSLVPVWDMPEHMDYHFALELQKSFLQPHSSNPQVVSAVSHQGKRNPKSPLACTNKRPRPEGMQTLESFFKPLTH
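Pol eta (10 nM) was preincubated with compounds for 15 min at room temperature, after which fluorescent replication substrate (50 nM final) was added to start the reaction. Fluorescence was read kinetically at 0 and 10 min.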
Large screens that a line does not name were inactive. Most compounds without a hit are left out; they make up all but 2.3% or so of the library. Calls follow the shape of the dose curve; as a rule, active = well fitted curve in the direction sought with a large enough effect; inconclusive = small, poorly fitted or top-dose-only effect, or another doubt; inactive = no such curve, though single readings can be large; an effect the other way counts as inactive or inconclusive.

Cc1cccc(C)c1NC(=O)CS(=O)CC(=O)Nc1ccc(F)cc1F (stereo unspecified)	none
O=C(/C=C/c1ccc(Br)cc1)NC(=O)c1ccccc1O	Pol beta inh 31.6µM
CCCC(C)NC(=O)c1c2c(nc3ccccc13)CCC2 (stereo unspecified)	POLK inh inconclusive, POLI inh inconclusive, Pol beta inh 17.8µM, POLH inh inconclusive
CCCCc1nc2sc3c(SCCN(C)C)ncnc3c2c2c1CCC2	Pol beta inh inconclusive
COCCOC(=O)c1[nH]c2c(c1C)C(=O)CC(c1ccc(F)cc1)C2 (stereo unspecified)	Pol beta inh inconclusive
O=C(O)c1cc([N+](=O)[O-])c(Sc2nc3ccccc3[nH]2)c([N+](=O)[O-])c1	WRN helicase inh inconclusive, POLI inh inconclusive, POLH inh inconclusive
COc1ccc(C(=O)C=Cc2ccc(OCc3ccccc3)c(OC)c2)cc1OC	none (no result: POLK inh, POLI inh, Pol beta inh)
O=S(=O)(Nc1nc(-c2ccccc2)cs1)c1cc(Cl)ccc1Cl	POLI inh inconclusive, Pol beta inh 45µM, POLH inh inconclusive
C#CCOc1ccc(-c2nnc(Nc3cccc(C)c3)c3ccccc23)cc1	POLK inh 89.1µM, POLI inh inconclusive (no result: WRN helicase inh)
COc1cc(/C=C/c2nnc3c4ccccc4ncn23)cc(OC)c1OC	WRN helicase inh 56.2µM, Pol beta inh inconclusive
CCN(Cc1ccccc1)c1ccc(/C=N/NS(=O)(=O)c2cccc([N+](=O)[O-])c2)cc1	none
CC(C)c1ccc(/C=C2\C=Cc3ccccc32)cc1	none (no result: WRN helicase inh, Pol beta inh, POLH inh)
O=C(COC(=O)c1ccc([N+](=O)[O-])o1)NC1CCCC1	POLI inh 79µM, POLH inh inconclusive (no result: Pol beta inh)
O=C1/C(=C\c2ccco2)SC(=S)N1c1ccc(O)cc1	POLI inh inconclusive, Pol beta inh 20µM
COc1cc2c(cc1OC)C1O[C@](c3ccsc3)(C2)Oc2cc(C)n(Cc3ccccc3)c(=O)c21	none (no result: WRN helicase inh, POLK inh, POLI inh, POLH inh)
COc1ccc2c(c1)-c1nc(N)sc1CC2	none
CC1=[N+](C)c2ccc3ccccc3c2C1(C)C	WRN helicase inh 25.1µM, POLI inh inconclusive
NC1=NC(=O)/C(=C/c2cn(CCC(=O)O)nc2-c2ccc(F)cc2)S1	POLH inh inconclusive
O=C(C[n+]1ccccc1Br)c1ccc(O)c(O)c1	none (no result: WRN helicase inh, Pol beta inh, POLH inh)
COc1ccc(C=C2c3ccccc3C(=O)c3ccccc32)cc1O	none (no result: WRN helicase inh, POLI inh, Pol beta inh, POLH inh)
O=C(c1ccc2c(c1)OCCO2)N(Cc1cccnc1)c1nc2ccc(F)cc2s1	none (no result: WRN helicase inh)
Cc1ccc(-c2nnn(CC(=O)Nc3ccc4nn(-c5ccccc5)nc4c3)n2)o1	Pol beta inh 22.4µM
COc1ccc(CC(=O)N2CCCc3ccccc32)cc1OC	POLI inh 89.1µM
CSc1ccc(/C=C/C(=O)NC(=O)c2ccccc2O)cc1	POLI inh inconclusive, Pol beta inh 35.5µM
O=C1c2ccccc2-c2onc3c(Oc4ccccc4)cc(O)c1c23	Pol beta inh 35.5µM (no result: WRN helicase inh, POLK inh, POLI inh, POLH inh)
COc1ccc2c(COC(=O)c3ccc(C)c(S(=O)(=O)N4CCOCC4)c3)cc(=O)oc2c1	POLI inh inconclusive, POLH inh 14.1µM (no result: Pol beta inh)
C#Cc1cccc(Nc2ncnc3cc(OC)c(OC)cc23)c1	none (no result: WRN helicase inh, POLI inh, Pol beta inh, POLH inh)
O=C(O)c1cc2nccc(-c3ccco3)n2n1	POLK inh inconclusive, POLI inh inconclusive, POLH inh 18µM
O=c1cc(/C=C/c2ccc([N+](=O)[O-])cc2)c2ccccc2[nH]1	none (no result: WRN helicase inh, Pol beta inh, POLH inh)
COc1cccc(N2C(=O)C(c3ccccc3)=C(c3nc4ccccc4s3)C2NC(C)=O)c1 (stereo unspecified)	Pol beta inh 89µM
O=C(CCC1CCCC1)NNC(=O)c1cc2ccccc2cc1O	POLI inh inconclusive, Pol beta inh 50.1µM
O=C(NC(NC(=S)Nc1ccc(F)c([N+](=O)[O-])c1)C(Cl)(Cl)Cl)C(c1ccccc1)c1ccccc1 (stereo unspecified)	none (no result: WRN helicase inh, POLI inh, Pol beta inh, POLH inh)
CCOC(=O)N1CCN(C(=O)CN2C(=O)/C(=C\c3cccc(OC)c3)SC2=S)CC1	none (no result: WRN helicase inh, Pol beta inh, POLH inh)
CCOc1ccc(-c2nnc3ccc(SCC(=O)NCc4ccco4)nn23)cc1	POLI inh inconclusive, Pol beta inh 25.1µM, POLH inh inconclusive
C#CCOCCOCCOCCNc1nc(N2CCOCC2)nc(N2CCN(C(=O)[C@H](Cc3cc4ccccc4[nH]3)n3cc([C@@H](N)C(C)CC)nn3)CC2)n1 (stereo partly specified)	POLI inh inconclusive
O=C(CSc1nnc(-c2ccccc2)c(-c2ccccc2)n1)NCc1ccco1	none
Cc1cc(C)cc(NS(=O)(=O)c2ccc3[nH]cc(C(=O)NC4CCCCC4)c(=O)c3c2)c1	Pol beta inh inconclusive (no result: WRN helicase inh)
Cc1cccc(OCC(=O)Nc2cc(NC(=O)COc3cccc(C)c3C)cc(C(=O)O)c2)c1C	Pol beta inh 10µM, POLH inh inconclusive
CNc1ccc(Br)cc(C(=O)/C=C/c2ccc(Cl)cc2Cl)c1=O	POLI inh inconclusive, Pol beta inh 32µM, POLH inh 50µM
CCOc1ccc2nc3ccc4[nH]onc4c3c2c1	none (no result: Pol beta inh)
C#CCOCCOCCOCCNc1nc(N2CCN(C(=O)Cn3cc(CCCCN)nn3)CC2)nc(N2CCN(C(=O)Cn3cc(CC(C)O)nn3)CC2)n1 (stereo unspecified)	none
Cc1ccc(NC(=O)CCC(=O)c2cccs2)cc1	none

Screens as filed in PubChem.
